In PubChem BioAssay (NCI):
About 83,000 compounds went through this panel and 20% of them were active in at least one assay; those are over-represented in the sample as a whole.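 How to read the values: 0–100, growth inhibition (40 = 60% inhibited); 0, no net growth; -100 to 0, cell death (-40 = 40% of starting cells died; -100 = all dead).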 A number with no mark means an inactive call. The source made the active and inactive calls. How the source made its calls: active means growth percent below 10; inactive means the rest.

System: UO-31 renal
Assay: NCI-60 one-dose screen, 48 h (100 = growth as untreated, 0 = no growth, -100 = all killed)
Settings: 10 µM unless noted

SMILES	growth
CCCCCCCCN(CCCCCCCC)C(=O)CCl	73.3%
O=C(Nc1ccc(-n2ccc3c(NC(=O)c4ccccc4)nccc32)cc1)c1ccc(N2CCOCC2)c(C(F)(F)F)c1	0.765% (active)
O=C1/C(=C/c2ccccc2)SC(=Nc2ccccc2)N1Nc1ccccc1	14.8%
C[N+](C)(C)CC(=O)N/N=C\c1ccco1	82.8%
CC(C)CCSc1nc(-c2ccc(F)cc2)c(C#N)c(N2CCN(C)CC2)n1	51.3%
CC(=O)Oc1c(Cl)c(Cl)c(Cl)c(Cl)c1Cl	81.6%
CN(C)c1nc(-c2cccs2)n2nc(-c3ccc(Cl)cc3)cc2n1	-63.9% (active)
COc1nccc2c(Sc3ccccc3)nc(N)nc12	75.3%
c1cn2cc(-c3ccc4ncn(C5CCCCC5)c4c3)nc(-c3ccc4c(c3)ncn4C3CCCCC3)c2n1	-85.4% (active)
CCc1onc(-c2ccc(OC)cc2)c1-c1ccccc1OCCN(CC)CC	56.8%
CCN(CCC#N)c1ccccc1	89.1%
S=C(S)Oc1cccc2cccnc12	62.2%
COc1ccccc1CNCCCN1C(=O)c2ccc3c4c(ccc(c24)C1=O)C(=O)N(CCCNCCCN)C3=O	23.3%
CC(C)c1ccc(-c2cnc3nonc3n2)cc1	41.3%
CN1CCCN(CCNc2nccc(-c3c(-c4cccc(O)c4)nc4sccn34)n2)S1(=O)=O	25.2%
COc1ccccc1CNCCCN1C(=O)c2ccc3c4c(ccc(c24)C1=O)C(=O)N(CCCCNCCCN)C3=O	48.3%
CCC(=O)OCc1ccc(OC)cc1	82%
COc1ccc2[nH]cc(C3(c4c[nH]c5ccc(OC)cc45)C(=O)Nc4ccc(F)cc43)c2c1	62%
CN1C(=O)NC(Cc2c[nH]c3c(Cl)cccc23)C1=O (stereo unspecified)	78.5%

SMILES	growth
NC(N)=N/N=C/c1ccc(Cl)cc1	73.3%
CC(C)(c1ccccc1)c1cc(O)c(C(C)(C)c2ccccc2)cc1O	17.2%
COc1cc(-c2nn(C(=O)NCCN3CCN(C)CC3)cc2-c2ccncc2)ccc1Cl	54%
CCCCCCCCCCCCCCCCCC(=O)[O][Sn]([CH2]CCC)([CH2]CCC)[CH2]CCC	-92.4% (active)
CC(C)c1nc2ccccc2n1CC(=O)N/N=C/c1cccc(O)c1	80.2%
O=C(Nc1ccc(Cl)cc1)c1cc(-c2ccc(Cl)cc2)c2sc(=O)[nH]c2n1	-5.54% (active)
Oc1ccc(-c2nnc3c4[nH]ccc4ncn23)cc1	76.3%
Cc1nc(N)nc2c1CCC(Nc1ccccc1)S2 (stereo unspecified)	79.2%
NNC(=O)CSc1nc2scc(-c3ccccc3)c2c(=O)n1-c1ccccc1	76.2%
COC(=O)C(Br)(C(=O)OC)C(Br)C(Br)C(Br)c1ccccc1 (stereo unspecified)	-8.98% (active)
COc1cnc2c(c1)C(=O)c1c-2n(CCCN2CCN(C)CC2)c(=O)c2cc(Cl)ccc12	40.1%
COc1cc([N+](=O)[O-])cc(OC)c1OC	86.5%
O=c1oc2ccccc2cc1-c1cc(-c2ccc(-c3cc(-c4cc5ccccc5oc4=O)nc(-c4cc5ccccc5oc4=O)c3)cc2)cc(-c2cc3ccccc3oc2=O)n1	88.3%
CCCCCCCOc1cccc(/C=C2\N=C3SCCCN3C2=O)c1	78.7%
CN(C)c1ccc(C2(Cl)c3ccccc3N(C)c3ccccc32)cc1	71.8%
O=C(Nc1cccc(-n2ccc3c(NC(=O)c4ccccc4)nccc32)c1)c1ccc(N2CCOCC2)c(C(F)(F)F)c1	5% (active)
Fc1ccc(-c2nc(-c3ccc(-c4nc5ccc(F)cc5[nH]4)cc3)no2)cc1	84.4%
Clc1ccc(C2=NN[C@H](c3cn(-c4ccccc4)nc3-c3ccccc3)C2)cc1	105%
CNC1=C([N+](=O)[O-])C(c2ccccc2O)C(C#N)=C(c2cccs2)O1 (stereo unspecified)	70.5%

System: TK-10 renal
Assay: as above
Settings: 10 µM unless noted

SMILES	growth
CCCCCCCCN(CCCCCCCC)C(=O)CCl	108%
O=C(Nc1ccc(-n2ccc3c(NC(=O)c4ccccc4)nccc32)cc1)c1ccc(N2CCOCC2)c(C(F)(F)F)c1	27.6%
O=C1/C(=C/c2ccccc2)SC(=Nc2ccccc2)N1Nc1ccccc1	31.4%
C[N+](C)(C)CC(=O)N/N=C\c1ccco1	95.2%
CC(C)CCSc1nc(-c2ccc(F)cc2)c(C#N)c(N2CCN(C)CC2)n1	88.2%
CC(=O)Oc1c(Cl)c(Cl)c(Cl)c(Cl)c1Cl	101%
CN(C)c1nc(-c2cccs2)n2nc(-c3ccc(Cl)cc3)cc2n1	-23.1% (active)
COc1nccc2c(Sc3ccccc3)nc(N)nc12	103%
c1cn2cc(-c3ccc4ncn(C5CCCCC5)c4c3)nc(-c3ccc4c(c3)ncn4C3CCCCC3)c2n1	-59.3% (active)
CCc1onc(-c2ccc(OC)cc2)c1-c1ccccc1OCCN(CC)CC	92.2%
CCN(CCC#N)c1ccccc1	117%
S=C(S)Oc1cccc2cccnc12	100%
COc1ccccc1CNCCCN1C(=O)c2ccc3c4c(ccc(c24)C1=O)C(=O)N(CCCNCCCN)C3=O	33.3%
CC(C)c1ccc(-c2cnc3nonc3n2)cc1	47.5%
CN1CCCN(CCNc2nccc(-c3c(-c4cccc(O)c4)nc4sccn34)n2)S1(=O)=O	92.4%
COc1ccccc1CNCCCN1C(=O)c2ccc3c4c(ccc(c24)C1=O)C(=O)N(CCCCNCCCN)C3=O	36.7%
CCC(=O)OCc1ccc(OC)cc1	107%
COc1ccc2[nH]cc(C3(c4c[nH]c5ccc(OC)cc45)C(=O)Nc4ccc(F)cc43)c2c1	125%
CN1C(=O)NC(Cc2c[nH]c3c(Cl)cccc23)C1=O (stereo unspecified)	147%

SMILES	growth
NC(N)=N/N=C/c1ccc(Cl)cc1	84.9%
CC(C)(c1ccccc1)c1cc(O)c(C(C)(C)c2ccccc2)cc1O	36.1%
COc1cc(-c2nn(C(=O)NCCN3CCN(C)CC3)cc2-c2ccncc2)ccc1Cl	20.5%
CCCCCCCCCCCCCCCCCC(=O)[O][Sn]([CH2]CCC)([CH2]CCC)[CH2]CCC	-93.6% (active)
CC(C)c1nc2ccccc2n1CC(=O)N/N=C/c1cccc(O)c1	93.5%
O=C(Nc1ccc(Cl)cc1)c1cc(-c2ccc(Cl)cc2)c2sc(=O)[nH]c2n1	0.672% (active)
Oc1ccc(-c2nnc3c4[nH]ccc4ncn23)cc1	92.3%
Cc1nc(N)nc2c1CCC(Nc1ccccc1)S2 (stereo unspecified)	105%
NNC(=O)CSc1nc2scc(-c3ccccc3)c2c(=O)n1-c1ccccc1	178%
COC(=O)C(Br)(C(=O)OC)C(Br)C(Br)C(Br)c1ccccc1 (stereo unspecified)	-45.2% (active)
COc1cnc2c(c1)C(=O)c1c-2n(CCCN2CCN(C)CC2)c(=O)c2cc(Cl)ccc12	48.5%
COc1cc([N+](=O)[O-])cc(OC)c1OC	106%
O=c1oc2ccccc2cc1-c1cc(-c2ccc(-c3cc(-c4cc5ccccc5oc4=O)nc(-c4cc5ccccc5oc4=O)c3)cc2)cc(-c2cc3ccccc3oc2=O)n1	129%
CCCCCCCOc1cccc(/C=C2\N=C3SCCCN3C2=O)c1	96.2%
CN(C)c1ccc(C2(Cl)c3ccccc3N(C)c3ccccc32)cc1	64.3%
O=C(Nc1cccc(-n2ccc3c(NC(=O)c4ccccc4)nccc32)c1)c1ccc(N2CCOCC2)c(C(F)(F)F)c1	6.82% (active)
Fc1ccc(-c2nc(-c3ccc(-c4nc5ccc(F)cc5[nH]4)cc3)no2)cc1	119%
Clc1ccc(C2=NN[C@H](c3cn(-c4ccccc4)nc3-c3ccccc3)C2)cc1	99.2%
CNC1=C([N+](=O)[O-])C(c2ccccc2O)C(C#N)=C(c2cccs2)O1 (stereo unspecified)	100%
